Reference: publication PMC5540273 (PLoS ONE, 2017)

Tests used:
Conditions in all cases: concentration: 1 μM, replicates: in singlicate; n = 1
PIP5K2C = system: T1, PIP5K2C
T1 construct: gene PIP4K2C

PKAC-alpha = system: T2, PKAC-alpha
T2 construct: gene PRKACA

PKAC-beta = system: T3, PKAC-beta
T3 construct: gene PRKACB

PKMYT1 = system: PKMYT1
PKN1 = system: PKN1
PKN2 = system: PKN2
PLK1 = system: PLK1
PLK2 = system: PLK2
PLK3 = system: PLK3
PLK4 = system: PLK4
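Note: KINOMEscan kinase panel screen.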

| SMILES | %Inh (PIP5K2C) [%] | %Inh (PKAC-alpha) [%] | %Inh (PKAC-beta) [%] | %Inh (PKMYT1) [%] | %Inh (PKN1) [%] | %Inh (PKN2) [%] | %Inh (PLK1) [%] | %Inh (PLK2) [%] | %Inh (PLK3) [%] | %Inh (PLK4) [%] |
| --- | --- | --- | --- | --- | --- | --- | --- | --- | --- | --- |
| Cl.O=S(=O)(c1cccc(F)c1)c1ccc(Nc2ncnc3cc(Br)sc23)cc1Cl [GSK306886] | 60 | 0 | 0 | 26 | 19 | 0 | 0 | 0 | 0 | 26 |
| Cc1cccc(-c2nc(Nc3ccc4[nH]nnc4c3)c3ccccc3n2)n1 [GW867587] | 0 | 0 | 0 | 0 | 0 | 0 | 0 | 0 | 0 | 0 |
| Cl.c1ccc(Cn2ccc3cc(Nc4ncnc5ccccc45)ccc32)cc1 [GW275568] | 25 | 18 | 0 | 0 | 26 | 0 | 4 | 0 | 0 | 5 |
| Fc1cccc(COc2ccc(Nc3ncnc4nn5ccccc5c34)cc2Cl)c1 [GW689066] | 32 | 0 | 8 | 0 | 0 | 0 | 0 | 0 | 0 | 0 |
| O=C(c1ccc(-c2cc(-c3c[nH]nc3-c3ccccn3)ccn2)cc1)N1CCCC1 [GW792479] | 97 | 0 | 22 | 0 | 0 | 0 | 0 | 0 | 12 | 0 |
| CS(=O)(=O)CCNCc1ccc(-c2ccc3ncnc(Nc4ccc(OCc5ccccc5)c(Cl)c4)c3c2)o1.Cl [GW574783] | 29 | 4 | 16 | 0 | 12 | 8 | 6 | 0 | 0 | 0 |
| Cl.c1ccc(Cn2ncc3cc(Nc4ncnc5ccccc45)ccc32)cc1 [GW273749] | 0 | 0 | 0 | 0 | 13 | 0 | 2 | 0 | 2 | 0 |
| COc1ccc(NC(=O)c2ccc(-c3cc(-c4nnc(C)o4)ccc3C)cc2)cc1 [GW595885] | 4 | 0 | 13 | 0 | 0 | 0 | 0 | 0 | 0 | 0 |
| Nc1nc(-c2cccnc2)c(-c2ccnc3ccccc23)s1 [GW684083] | 51 | 0 | 0 | 0 | 0 | 0 | 0 | 0 | 0 | 0 |
| Cl.Fc1ccccc1COc1ccc(Nc2ncnc3ccc(-c4nnc(C(F)(F)F)o4)cc23)cc1Cl [GW424170] | 7 | 0 | 0 | 0 | 0 | 0 | 0 | 0 | 0 | 0 |
| Cn1cc(-c2ccc3c(c2)CCN3C(=O)Cc2cccc(C(F)(F)F)c2)c2c(N)ncnc21 [GSK2606414] | 0 | 4 | 6 | 5 | 37 | 0 | 0 | 0 | 0 | 15 |
| O=C(Nc1ccccc1)Nc1ccc(Oc2ccc3nccn3n2)cc1 | 25 | 0 | 55 | 8 | 6 | 4 | 3 | 0 | 15 | 0 |
| COc1ccc(Nc2nccc(N3CCC(NC(=O)c4cccc(NC(C)=O)c4)C3)n2)cc1 (stereo not drawn) [GSK1379732] | 57 | 0 | 12 | 3 | 0 | 0 | 15 | 6 | 0 | 0 |
| Nc1nc(-c2ccc3c(N)n[nH]c3c2)cc(N2CCC[C@@H](C(=O)Nc3ccccc3)C2)n1.O=C(O)C(F)(F)F.O=C(O)C(F)(F)F [GSK2288359] | 31 | 14 | 22 | 0 | 17 | 0 | 3 | 0 | 3 | 16 |
| COc1ccc(Nc2nccc(N3CCC(NC(=O)Nc4ccc5c(c4)OCO5)C3)n2)cc1 (stereo not drawn) [GSK1379745] | 44 | 5 | 5 | 0 | 38 | 0 | 8 | 0 | 0 | 0 |
| COC(=O)c1c(-c2ccccc2)c2cc(Cl)ccc2c(=O)n1Cc1ccc(S(C)(=O)=O)cc1 | 0 | 5 | 0 | 1 | 0 | 0 | 0 | 6 | 9 | 26 |
| Cl.Cl.c1ccc(-c2cc3ccncc3cc2OC2CCNCC2)cc1 [GSK1122999] | 6 | 0 | 9 | 14 | 0 | 19 | 5 | 0 | 0 | 9 |
| COc1cc2ncnc(Nc3ccc(OCc4ccccc4Br)c(Cl)c3)c2cc1OC.Cl [GI261590] | 41 | 0 | 0 | 3 | 100 | 0 | 3 | 0 | 0 | 0 |
| Nc1nc(-c2ccccn2)c(-c2ccnc3ccccc23)s1 [GW548057] | 57 | 0 | 4 | 0 | 0 | 9 | 0 | 0 | 0 | 14 |
| CSc1nn2c(=O)cc(N3CCOCC3)nc2n1Cc1cccc(Cl)c1Cl [GSK2347225] | 7 | 24 | 12 | 0 | 5 | 0 | 55 | 0 | 5 | 13 |
| CS(=O)(=O)CCNCc1nc(-c2ccc3ncnc(Nc4ccc(OCc5cccc(F)c5)c(Cl)c4)c3c2)cs1.Cl [GW583340] | 24 | 0 | 0 | 0 | 0 | 0 | 0 | 0 | 0 | 3 |
